The whole screen tested about 5,500 compounds, of which about 2,000 (36%) were called active. Inconclusive results (about 18%) are left out. Rule as the data show it: active = normalized growth mostly below about 0.91 (no sharp cut-off); inconclusive = no clear call, values can overlap the other calls; inactive = mostly above about 0.92. The list shows a part of the results.
Test: chemical genetic growth profiling, strain panel (AID 1159580);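 also: tested at 20 µM; growth read once vehicle control cultures reached saturation at 30 °C; 1 = growth at the plate median or of vehicle wells; lower values mean less growth of the strain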
Conditions: growth OD

Measured: normalized growth

O=C(O)c1ccccc1-c1c2cc(Br)c(=O)cc-2oc2[c]([Hg])c(O)c(Br)cc12
inactive: S. cerevisiae deletion strains, locus YKL009W, strain mrt4, hits give low values 0.924 | S. cerevisiae deletion strains, locus YKR026C, strain gcn3, hits give low values 1.05 | S. cerevisiae deletion strains, locus YKR091W, strain srl3, hits give low values 1.04 | S. cerevisiae deletion strains, locus YLL001W, strain dnm1, hits give low values 1.03 | S. cerevisiae deletion strains, locus YLL026W, hits give low values 1.04 | S. cerevisiae deletion strains, locus YLL041C, strain sdh2, hits give low values 1.02 | S. cerevisiae deletion strains, locus YLR027C, strain aat2, hits give low values 1.04 | S. cerevisiae deletion strains, locus YLR039C, strain RIC1, hits give low values 0.949 | S. cerevisiae deletion strains, locus YLR058C, strain SHM2, hits give low values 0.992 | S. cerevisiae deletion strains, locus YLR221C, strain rsa3, hits give low values 1 | S. cerevisiae deletion strains, locus YLR258W, strain gsy2, hits give low values 1.04 | S. cerevisiae deletion strains, locus YLR262C, strain YPT6 (second series), hits give low values 1.09 | S. cerevisiae deletion strains, locus YLR262C, strain YPT6, hits give low values 0.68 | S. cerevisiae deletion strains, locus YLR320W, strain mms22, hits give low values 1.02 | S. cerevisiae deletion strains, locus YLR342W, strain FKS1, hits give low values 1.02 | S. cerevisiae deletion strains, locus YLR357W, strain rsc2, hits give low values 1 | S. cerevisiae deletion strains, locus YLR370C, strain arc18, hits give low values 1.04 | S. cerevisiae deletion strains, locus YLR384C, strain iki3, hits give low values 1.02 | S. cerevisiae deletion strains, locus YML032C, strain rad52, hits give low values 0.99 | S. cerevisiae deletion strains, locus YML120C, strain ndi1, hits give low values 1.03 | S. cerevisiae deletion strains, locus YMR058W, strain fet3, hits give low values 1.02 | S. cerevisiae deletion strains, locus YMR125W, strain sto1, hits give low values 1.02 | S. cerevisiae deletion strains, locus YMR129W, hits give low values 1.04 | S. cerevisiae deletion strains, locus YMR205C, strain PFK2, hits give low values 1.09 | S. cerevisiae deletion strains, locus YMR231W, strain pep5, hits give low values 1.03 | S. cerevisiae deletion strains, locus YMR263W, strain SAP30, hits give low values 0.943 | S. cerevisiae deletion strains, locus YNL071W, strain lat1, hits give low values 1.01 | S. cerevisiae deletion strains, locus YNL153C, strain GIM3, hits give low values 0.89 | S. cerevisiae deletion strains, locus YNL209W, strain ssb2, hits give low values 1.03 | S. cerevisiae deletion strains, locus YNL248C, strain rpa49, hits give low values 1.02 | S. cerevisiae deletion strains, locus YNL322C, strain KRE1 (second series), hits give low values 1.05 | S. cerevisiae deletion strains, locus YNR049C, strain mso1, hits give low values 1.02 | S. cerevisiae deletion strains, locus YNR052C, strain pop2, hits give low values 0.937 | S. cerevisiae deletion strains, locus YOL012C, strain htz1 0.228 | S. cerevisiae deletion strains, locus YOL147C, strain pex11, hits give low values 0.995 | S. cerevisiae deletion strains, locus YOR001W, strain rrp6, hits give low values 1.04 | S. cerevisiae deletion strains, locus YOR070C, strain gyp1, hits give low values 1.02 | S. cerevisiae deletion strains, locus YOR080W, strain dia2, hits give low values 1.02 | S. cerevisiae deletion strains, locus YOR083W, strain WHI5, hits give low values 1.03 | S. cerevisiae deletion strains, locus YOR106W, strain vam3, hits give low values 0.952 | S. cerevisiae deletion strains, locus YOR144C, strain elg1, hits give low values 1.02 | S. cerevisiae deletion strains, locus YOR265W, strain rbl2, hits give low values 1.04 | S. cerevisiae deletion strains, locus YOR290C, strain snf2, hits give low values 1.07 | S. cerevisiae deletion strains, locus YPL051W, strain arl3, hits give low values 1 | S. cerevisiae deletion strains, locus YPL078C, strain atp4, hits give low values 1.04 | S. cerevisiae deletion strains, locus YPL106C, strain sse1, hits give low values 0.909 | S. cerevisiae deletion strains, locus YPL240C, strain hsp82, hits give low values 1.03 | S. cerevisiae deletion strains, locus YPL241C, strain CIN2, hits give low values 0.987
active: S. cerevisiae deletion strains, locus YKL068W, hits give low values 0.565 | S. cerevisiae deletion strains, locus YKL085W, strain MDH1 (second series), hits give low values 0.0686 | S. cerevisiae deletion strains, locus YKL085W, strain MDH1, hits give low values 0.0686 | S. cerevisiae deletion strains, locus YKL160W, strain elf1, hits give low values 0.0872 | S. cerevisiae deletion strains, locus YKL190W, strain CNB1, hits give low values 0.575 | S. cerevisiae deletion strains, locus YKR001C, strain vps1, hits give low values 0.101 | S. cerevisiae deletion strains, locus YLR102C, strain apc9, hits give low values 0.081 | S. cerevisiae deletion strains, locus YLR113W, strain HOG1, hits give low values 0.485 | S. cerevisiae deletion strains, locus YLR268W, strain sec22, hits give low values 0.106 | S. cerevisiae deletion strains, locus YLR330W, strain CHS5, hits give low values 0.0829 | S. cerevisiae deletion strains, locus YLR342W, strain FKS1 (second series), hits give low values 0.132 | S. cerevisiae deletion strains, locus YLR371W, strain rom2, hits give low values 0.0749 | S. cerevisiae deletion strains, locus YLR418C, strain cdc73, hits give low values 0.166 | S. cerevisiae deletion strains, locus YML016C, strain PPZ1, hits give low values 0.0683 | S. cerevisiae deletion strains, locus YML124C, strain tub3, hits give low values 0.779 | S. cerevisiae deletion strains, locus YMR078C, strain ctf18, hits give low values 0.484 | S. cerevisiae deletion strains, locus YMR223W, strain ubp8, hits give low values 0.0739 | S. cerevisiae deletion strains, locus YMR307W, strain GAS1, hits give low values 0.228 | S. cerevisiae deletion strains, locus YNL067W, strain RPL9B, hits give low values 0.814 | S. cerevisiae deletion strains, locus YNL128W, strain TEP1, hits give low values 0.196 | S. cerevisiae deletion strains, locus YNL183C, strain NPR1, hits give low values 0.513 | S. cerevisiae deletion strains, locus YNL233W, strain BNI4, hits give low values 0.104 | S. cerevisiae deletion strains, locus YNL250W, strain rad50, hits give low values 0.0998 | S. cerevisiae deletion strains, locus YNL271C, strain bni1, hits give low values 0.0638 | S. cerevisiae deletion strains, locus YNL298W, strain CLA4, hits give low values 0.062 | S. cerevisiae deletion strains, locus YNL307C, strain MCK1, hits give low values 0.072 | S. cerevisiae deletion strains, locus YNL322C, strain KRE1, hits give low values 0.914 | S. cerevisiae deletion strains, locus YOL006C, strain TOP1, hits give low values 0.153 | S. cerevisiae deletion strains, locus YOR061W, strain CKA2, hits give low values 0.155 | S. cerevisiae deletion strains, locus YOR069W, strain VPS5, hits give low values 0.494 | S. cerevisiae deletion strains, locus YOR136W, strain idh2, hits give low values 0.0743 | S. cerevisiae deletion strains, locus YOR184W, strain ser1, hits give low values 0.143 | S. cerevisiae deletion strains, locus YOR231W, strain MKK1, hits give low values 0.345 | S. cerevisiae deletion strains, locus YOR270C, strain vph1, hits give low values 1.31 [resistant] | S. cerevisiae deletion strains, locus YOR316C, strain cot1, hits give low values 0.0634 | S. cerevisiae deletion strains, locus YPL055C, strain LGE1, hits give low values 0.226 | S. cerevisiae deletion strains, locus YPL256C, strain CLN2, hits give low values 0.487 | S. cerevisiae deletion strains, locus YPR119W, strain clb2, hits give low values 0.0719 | S. cerevisiae deletion strains, locus YPR141C, strain kar3, hits give low values 0.254 | S. cerevisiae deletion strains, locus YPR163C, strain tif3, hits give low values 0.0765 | S. cerevisiae deletion strains, locus YPR167C, strain met16, hits give low values 0.0655 | S. cerevisiae deletion strains, strain wtn01, hits give low values 0.062 | S. cerevisiae strains, strain wild type, hits give low values 0.196

— PubChem BioAssay AID1159580 (chemical genetic matrix, 2015)
